Screening results (PubChem)
UGM FP inh – inhibitors of M. tuberculosis UDP-galactopyranose mutase; purified UGM, fluorescence polarization probe displacement; inhibition, % at 10 µM; 320,000 compounds, 0.06% hits; AID 504406; in the data active means inhibition above about 10%, passing the limit was not always enough
Target sequence (P9WIQ1 whole entry, looked up): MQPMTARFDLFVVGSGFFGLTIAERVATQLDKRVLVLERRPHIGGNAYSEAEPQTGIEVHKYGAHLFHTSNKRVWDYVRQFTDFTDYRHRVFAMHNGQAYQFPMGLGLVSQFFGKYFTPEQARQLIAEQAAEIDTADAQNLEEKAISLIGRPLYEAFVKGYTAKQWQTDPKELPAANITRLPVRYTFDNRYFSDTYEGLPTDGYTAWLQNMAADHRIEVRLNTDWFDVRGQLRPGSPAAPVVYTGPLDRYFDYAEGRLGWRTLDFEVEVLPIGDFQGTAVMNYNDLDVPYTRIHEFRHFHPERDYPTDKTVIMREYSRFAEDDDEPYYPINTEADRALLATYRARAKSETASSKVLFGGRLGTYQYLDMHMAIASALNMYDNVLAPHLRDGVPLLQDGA
Rv3671c protease – inhibits the M. tuberculosis serine protease Rv3671c | inhibition, % at 5.96 µM | 320,000 compounds, 0.048% hits | P9WHR9; in the data active means inhibition above about 38%;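 further: extracellular domain of Rv3671c used as enzyme; 0% = enzyme with DMSO and 100% = no enzyme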
Mtb betalactam – beta-lactam sensitization of Mtb H37Rv; M. tuberculosis H37Rv growth with meropenem, percent inhibition; inhibition, % at 25 µM; 330,000 compounds, 0.27% hits; AID 434955; call rule not given here;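 further: growth measured after seven days incubation then overnight dye step; 0% = bacteria only wells and 100% = bacteria with antibiotic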
Mtb FBA inh – Mtb fructose-bisphosphate aldolase inhibition | 360,000 compounds, 2.3% hits | AID 588726 | purified M. tuberculosis FBA, fluorescence read-out | inhibition, % at 1 µM | P9WQA3;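 further: 0% = vehicle and 100% = reference inhibitor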
SSB-PriA inh – inhibitors of Klebsiella pneumoniae PriA binding to SSB C-terminal tail; inhibition, % at 33 µM; 430,000 compounds, 0.6% hits; AlphaScreen SSBct-PriA binding, biotinylated peptide; in the data active means inhibition mostly above about 37%, no sharp cut-off; inactive means mostly below about 20%;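 further: plate controls were negative control peptide for no effect and reference peptide for full effect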
GDH-TPI counter-1 – GDH-TPI coupled enzyme inhibition counter-screen | GDH-TPI coupled enzyme counterscreen, NADH absorbance | inhibition, % at 4.8 µM | 360,000 compounds, 1.2% hits | AID 588335; in the data active means inhibition above about 30%;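 further: 0% = DMSO wells and 100% = wells lacking the enzyme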
Mtb FBA confirm – confirmation of M. tuberculosis fructose-bisphosphate aldolase inhibitors; shares compounds with Mtb FBA inh; purified M. tuberculosis FBA, fluorescence read-out; inhibition, % at 1 µM; 5,600 compounds, 78% hits; AID 651616;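 further: 0% = vehicle wells and 100% = reference inhibitor wells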
GDH-TPI counter-2 – counter-screen for M. tuberculosis FBA inhibitors: GDH-TPI coupled enzyme inhibition; shares compounds with Mtb FBA inh; GDH-TPI coupled enzyme counterscreen, fluorescence; inhibition, % at 1 µM; 5,600 compounds, 81% hits; AID 652141; in the data active means inhibition above about 10%
Starred values were filed as active, the others as inactive; ? = inconclusive; nt = no result shown; + = active, no number; ! = a repeat was not active. Rows were chosen to be rich in hits. Some 3.2% of all compounds tested hit in one or more screens of this group. Unless noted, no stated cut-off is given here; in the data, active means inhibition above about 27%; inactive means the rest.

SMILES	UGM FP inh	Rv3671c protease	Mtb betalactam	Mtb FBA inh	SSB-PriA inh	GDH-TPI counter-1	Mtb FBA confirm	GDH-TPI counter-2
COc1cccc(-c2nn(C)c3sc(C(=O)NCCCN(C)Cc4ccccc4)cc23)c1	-1.5	-1.8	7.1	42.8*	8.3	-0.7	111.5*	102.7*
FC(F)(F)c1cccc2sc(NCc3ccccn3)nc12	nt	nt	nt	nt	-3.0	nt	nt	nt
COc1ccc(-c2sc(C(=O)c3ccc(Cl)cc3Cl)cc2CC(=O)O)cc1	4.9	-13.4	-3.8	45.1*	-2.0	15.9	72.6*	55.3*
CCCN1C(=O)c2ccccc2NC1c1ccc(Cl)c(Cl)c1 (stereo not drawn)	0.2	-0.9	-0.8	59.5*	36.9	9.3	104.2*	107.4*
O=C(NCC1COCCO1)c1cn[nH]n1 (stereo not drawn)	nt	nt	nt	nt	1.0	nt	nt	nt
CCSc1ccccc1C(=O)N1CCC(c2ccsc2)CC1	nt	nt	nt	nt	-1.0	nt	nt	nt
COc1ccc2[nH]c(C(=O)NCc3ccccc3)cc2c1	3.2	-8.8	-5.2	55.5*	-6.9	11.2	64.3*	46.2*
Cc1ccc2nc(NN=Cc3ccccc3F)nc(-c3ccccc3)c2c1	nt	nt	nt	nt	-3.4	nt	nt	nt
O=C(COc1ccc2c(-c3ccccc3)cc(=O)oc2c1)NC(Cc1c[nH]c2ccccc12)C(=O)O (stereo not drawn)	-1.1	-3.0	-10.0	0.3	-1.2	10.3	nt	nt
Cc1c(CCC(=O)O)c(=O)oc2cc(OCc3cccc(Cl)c3)ccc12	-0.3	-4.7	4.0	90.9*	-14.3	12.1	114.9*	109.5*
COc1ccc(N2CCN(c3nc4c(C)cccn4c(=O)c3/C=C(\C#N)C(N)=O)CC2)cc1	-1.7	-9.5	38.9	32.4*	11.8	6.6	7.7	3.5
COc1ccc(N2C(=O)c3ccccc3NC2c2ccc(OC)c(Cn3nnc4ccccc43)c2)cc1 (stereo not drawn)	-6.9	-0.3	?	13.3	1.3	1.9	nt	nt
Cc1cc(OCC(=O)Nc2cccnc2)c2c(C)c(C)c(=O)oc2c1	-0.5	1.2	4.7	26.3	-5.2	11.8	nt	nt
Cc1ccc(-c2nc(P(=O)(c3ccccc3)c3ccccc3)c(N3CCOCC3)o2)cc1	-2.0	-7.7	-5.2	-5.3	25.0	6.5	nt	nt
Cc1cc(=O)oc2cc(OC(C)C(=O)NCCCn3ccnc3)ccc12 (stereo not drawn)	0.1	-2.9	-2.1	16.1	9.5	11.2	nt	nt
CCN(CC)c1ccc(C=NNC(=O)C2CC2)cc1	nt	nt	nt	nt	15.0	nt	nt	nt
COc1ccc(-c2cc(C(F)(F)F)n3nc(C(=O)NCCN4CCOCC4)cc3n2)cc1	1.9	-6.1	-7.2	39.2*	-1.4	7.6	-1.2	-4.7
Cn1c(=O)c2c(SCC(=O)N3CCC(Cc4ccccc4)CC3)ccnc2n(C)c1=O	nt	nt	nt	nt	2.0	nt	nt	nt
Cc1cc(C(=O)CSc2nnc(-c3ccccc3)n2C)c(C)n1C	-1.1	-3.0	-14.8	-0.1	-10.1	-7.7	nt	nt
COC(=O)c1ccc(Cn2nc(-c3ccccc3)c3sc(N4CCCC4)nc3c2=O)cc1	nt	nt	nt	nt	-4.0	nt	nt	nt
Cc1cccc(N2CCc3c2nc2ccccc2c3N)c1	-0.6	-3.1	13.2	69.7*!	-5.7	9.5	52.0*	37.2*
COc1ccc2c(c1)CCN(C(=O)C1CN(C(=O)COc3ccccc3F)C1)C2	nt	nt	nt	nt	-14.0	nt	nt	nt
CC(C)C(=O)Nc1sc2c(c1-c1nc3ccccc3[nH]1)CCCC2	2.0	-16.6	-6.6	43.2*	-16.6	14.2	+	181.8*
c1ccc(CNc2nc(Oc3ccncc3)c3sccc3n2)cc1	nt	nt	nt	39.5*	nt	2.2	+	+
CC(C)Nc1nc(-c2ccccc2CO)c2sccc2n1	nt	nt	nt	73.7*	nt	8.8	77.2*	58.5*
Cc1cc2c(c(N)n1)c(=O)oc1ccccc12	3.5	-4.0	-5.0	39.8*	-5.0	17.9	-0.4	-0.5
O=C(ON=C1CCS(=O)(=O)c2sccc21)c1ccccc1	nt	nt	nt	nt	-3.7	nt	nt	nt
CCCCN(C)CCNC(=O)c1cc2c(-c3ccccc3F)nn(C)c2s1	1.7	5.8	6.5	45.9*	11.8	5.9	37.5*	32.5*
O=C(NCc1ccccc1)Nc1c[nH]c2ccccc12	nt	nt	nt	nt	-8.0	nt	nt	nt
